Measured values reported in the supplement of paper PMC6555819.

system: VDR:RXRa (NR concentration 270 nM, RXRa partner concentration 90 nM); assay: PBM binding z-score (relative to random genomic background probes); higher = stronger binding; sequences stand for … in GC…GCGATTGACAGCGTAGAATGAAGG
Procedure: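 Protein-binding microarray (Agilent 4x180K custom design, double-stranded 60-nt probes: 5' GC cap, 34-nt variable region, 24-nt constant primer region; full probe sequence given). Purified or IVT nuclear receptor:RXRα heterodimers (3:1 NR:RXRα, mostly 270:90 nM) or homodimers were incubated for 1 h in PBS with 2% milk and no ligand, then detected with Alexa488 antibodies. Fluorescence from o1-orientation probes (~5 replicates averaged) was converted to z-scores against 500 random hg19 background probes. Variable regions are seed direct-repeat (DR0–DR5) sites, all their single-nucleotide variants and half-site ablations.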

Going from CTCGAAGGGTCGTGCTCAGGTGAGTATACCAAAC to CGTCCAAGGTCATAGGAGGTCAGCGAAGACAGAT, the PBM binding z-score rises from 1.59 to 6.6.

Compared with CCTCGGAGGACAGAAGATCAGAGCTGTCCGCTTT, TCTATTAGTAGATTAGGGCAACCGAAACAGCGGA is higher in PBM binding z-score: -0.618 for the first, 0.247 for the second.

Going from GCGACTGGGGCATCAGCAGGTTACCAAAACTTAA to TCTAGTTGATCACGGAGGTCACACACGACGGGTA, the PBM binding z-score rises from -0.298 to 3.99.

Compared with CCTCGGAGGGCAACAGGAGGTCAGAGCTGCCAGA, GCGGACAGGTGAAACGCAGGTAACTCAGGGTGGC is lower in PBM binding z-score: 3.12 for the first, -0.55 for the second.

Going from GCTAGCAGGCCATTTGGGCCACTCAATGACGGGC to CCGACTGAGGCAAAGGTTACCATACTCAGTACGA, the PBM binding z-score rises from -0.859 to 1.07.

Going from ACTATTAGTTGACTTGGGGCAACCGATACGACGC to GGAACAAGGGCAAGTTGATAGCAGAGTTTGATGG, the PBM binding z-score rises from 0.274 to 0.829.

Compared with TCTATTAGTTGAAGGTCAACCGACGAGTCCGTTT, ATTCCAAGGTGATCGTGAGGTCGTTGATACTAAC is lower in PBM binding z-score: 3.85 for the first, 3.31 for the second.

First: CCCACTGGGCCAAGGTCATTGATCAGTCAAAGCA
Second: ATTGAAAGGTCGACGAGGTGAGTATACACCGTTT
The PBM binding z-score of the first is lower: 2.94 for the first, 5.31 for the second.

Compared with TCATATAGATAAAAGGTGAAAGTCGGTGTGGTAA, GCTAGTTGGTGAGTAAAAGGTCACACACCGGTCG is higher in PBM binding z-score: 1.35 for the first, 3.72 for the second.

Going from ACTAGCAGGCCAAGGCTCACTCAAGATTAGTCCG to CCGACTGAGGCAAGGTTACCATAACGCACAGCCA, the PBM binding z-score rises from -0.781 to 0.0737.

Compared with GCATATAGGTAATACAAGGTGAGAGTCCGATTGT, GCTGCTAGGCCAGGTTGGTCAGCTAACGGGTACG is lower in PBM binding z-score: 0.351 for the first, -1.03 for the second.

First: GATAGCAGGCCATTTGGGTCACTCAATGACGGGC
Second: CGAACTAGGTCATCCATGACAGTGAATACATTGA
The PBM binding z-score of the first is lower: 1.07 for the first, 2.45 for the second.

Compared with CTCGCAAGGTCGGTTGAGGTGAGTATACGGATAA, ACTAGCAGGCCAAGGGTCACTTAAGATTAGTCCG is higher in PBM binding z-score: 1.21 for the first, 2.88 for the second.

Compared with TCTTCTAGATCAATAGAGGTTAAGAAAGTGCGCT, CCGACTGGGCCAGAAAGGTTACCATACCATCCGG is lower in PBM binding z-score: 1.94 for the first, 0.479 for the second.

Compared with CAAACTAGGTTAAAGGTCAAAGTCGAGCCAACCA, CAAACTAGGTCACGAAAGATCAAAGTCGAATGAC is lower in PBM binding z-score: 5.47 for the first, 3.03 for the second.

Compared with TCTTCTAGGTCAGTTGGTCAGCTAACGAGCTGCC, ACAGACAGGTGAGTGAAGGTAACTCGGCTGGACG is lower in PBM binding z-score: 1.3 for the first, -0.336 for the second.

First: ACTATTAGTTGACTTAGGGAAACCGATACGACGC
Second: ATCGAAAGGTCGACGAGGTGAGTGTACACCGTTT
The PBM binding z-score of the first is lower: 0.0698 for the first, 5.55 for the second.

Going from ATTTGTAGGTTAGCTGGGGTCATTCAGACTAGGC to CCTCGGAGGACTACAGGAGGTCAGAGCTGCCAGA, the PBM binding z-score falls from 6.42 to 1.26.

Going from AGAACGAGGGCACGCTGAGTTGATGGCAGAGTAG to TCATATACGTAAATGCTAGGTGAAAGTCCGATCT, the PBM binding z-score falls from 1.86 to 0.839.

Compared with CAAACTAGGTCACGAAAGGTCAAGGTCGAATGAC, CTGAGTAGGTTATGGGGCATTCAGGCAACGGTGA is lower in PBM binding z-score: 6.61 for the first, 0.0973 for the second.
